Here are results for 51 compounds from PubChem BioAssay (NCATS).

Each structure is given as a SMILES string. Results filed as inconclusive are left out. Unmarked numbers belong to inactive results. Active and inactive are the calls of the source. Calls come from the whole dose curve; as a rule, active = well fitted curve in the direction sought with a large enough effect; inconclusive = small, poorly fitted or top-dose-only effect, or another doubt; inactive = no such curve, though single readings can be large; an effect the other way counts as inactive or inconclusive.

The target of test [1] is Rap guanine nucleotide exchange factor 3 (Homo sapiens) (UniProt O95398). Description: Confirmatory qHTS for agonist of cAMP-regulated guanine nucleotide exchange factor 3 (EPAC1) (AID 1645881).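 Note: EPAC1 catalysed release of BODIPY-GDP from Rap1B seen as fluorescence loss; 100% = effect of cAMP agonist control; nearly all actives have a fitted effect of over 75% in size.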 Background: Quantitative high-throughput screening tests each substance at several concentrations.
Sequence of Rap guanine nucleotide exchange factor 3 (Homo sapiens) (O95398 whole entry, looked up): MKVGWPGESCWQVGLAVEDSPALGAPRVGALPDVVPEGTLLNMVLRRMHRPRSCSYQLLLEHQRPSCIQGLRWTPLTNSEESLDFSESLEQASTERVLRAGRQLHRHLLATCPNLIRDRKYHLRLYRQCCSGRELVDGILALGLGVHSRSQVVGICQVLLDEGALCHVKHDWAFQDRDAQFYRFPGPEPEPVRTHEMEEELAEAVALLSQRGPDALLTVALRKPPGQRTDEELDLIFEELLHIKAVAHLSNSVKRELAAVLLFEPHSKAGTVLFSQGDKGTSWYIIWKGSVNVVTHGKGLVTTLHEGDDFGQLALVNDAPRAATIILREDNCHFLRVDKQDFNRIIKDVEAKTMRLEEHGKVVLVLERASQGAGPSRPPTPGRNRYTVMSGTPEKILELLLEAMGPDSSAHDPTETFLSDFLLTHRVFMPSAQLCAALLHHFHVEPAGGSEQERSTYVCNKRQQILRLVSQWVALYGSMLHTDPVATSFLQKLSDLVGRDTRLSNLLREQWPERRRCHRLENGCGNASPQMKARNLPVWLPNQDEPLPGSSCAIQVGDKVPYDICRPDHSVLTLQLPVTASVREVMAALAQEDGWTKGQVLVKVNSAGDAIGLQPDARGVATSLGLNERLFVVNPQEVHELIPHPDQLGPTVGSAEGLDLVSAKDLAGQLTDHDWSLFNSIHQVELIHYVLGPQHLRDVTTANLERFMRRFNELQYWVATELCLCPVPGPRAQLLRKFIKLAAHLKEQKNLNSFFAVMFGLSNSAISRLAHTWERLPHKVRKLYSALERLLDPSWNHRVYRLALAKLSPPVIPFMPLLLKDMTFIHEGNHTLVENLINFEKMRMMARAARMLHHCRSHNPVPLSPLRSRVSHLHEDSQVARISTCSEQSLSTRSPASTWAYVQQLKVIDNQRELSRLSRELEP
Test [2] deals with Rap guanine nucleotide exchange factor 4 (Homo sapiens) (UniProt Q8WZA2). Description: Confirmatory qHTS for agonist of cAMP-regulated guanine nucleotide exchange factor 4 (EPAC2) (AID 1645884).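 Note: nucleotide exchange releases bodipy-GDP from Rap1 and this lowers its fluorescence; % is set by controls: 0 for no effect and ±100 for the full control effect; nearly all actives have a fitted effect of over 65% in size.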
Sequence of Rap guanine nucleotide exchange factor 4 (Homo sapiens) (Q8WZA2 whole entry, looked up): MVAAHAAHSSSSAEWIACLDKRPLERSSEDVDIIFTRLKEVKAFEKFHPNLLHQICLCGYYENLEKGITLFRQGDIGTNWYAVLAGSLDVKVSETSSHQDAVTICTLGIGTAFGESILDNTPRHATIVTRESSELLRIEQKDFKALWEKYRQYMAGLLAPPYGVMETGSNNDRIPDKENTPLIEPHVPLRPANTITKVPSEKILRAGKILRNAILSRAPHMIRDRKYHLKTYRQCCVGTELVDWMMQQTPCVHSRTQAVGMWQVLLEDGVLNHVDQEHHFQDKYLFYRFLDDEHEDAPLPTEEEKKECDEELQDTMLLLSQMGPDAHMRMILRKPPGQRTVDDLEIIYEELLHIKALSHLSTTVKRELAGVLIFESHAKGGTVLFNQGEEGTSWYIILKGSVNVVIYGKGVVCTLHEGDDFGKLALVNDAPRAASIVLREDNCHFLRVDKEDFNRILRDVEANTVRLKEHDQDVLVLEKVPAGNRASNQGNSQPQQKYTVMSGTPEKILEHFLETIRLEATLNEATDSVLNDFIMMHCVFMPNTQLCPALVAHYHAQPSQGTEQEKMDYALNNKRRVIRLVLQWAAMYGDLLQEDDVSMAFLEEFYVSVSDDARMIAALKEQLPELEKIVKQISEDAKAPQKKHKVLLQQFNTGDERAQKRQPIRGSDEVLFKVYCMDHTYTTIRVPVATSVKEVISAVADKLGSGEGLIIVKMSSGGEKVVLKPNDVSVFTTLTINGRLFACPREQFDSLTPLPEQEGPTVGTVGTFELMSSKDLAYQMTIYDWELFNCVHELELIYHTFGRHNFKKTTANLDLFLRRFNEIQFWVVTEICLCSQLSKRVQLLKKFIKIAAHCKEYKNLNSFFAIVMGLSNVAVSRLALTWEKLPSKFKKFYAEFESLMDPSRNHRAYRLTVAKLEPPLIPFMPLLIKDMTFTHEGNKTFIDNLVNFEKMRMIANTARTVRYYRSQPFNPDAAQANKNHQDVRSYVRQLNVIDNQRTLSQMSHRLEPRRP
The target is the same in test [3]. The experiment in a line: Confirmatory qHTS for antagonist of cAMP-regulated guanine nucleotide exchange factor 4 (EPAC2) (AID 1645885). For activity change, negative = inhibition: % is set by controls: 0 for no effect and ±100 for the full control effect. Note: nearly all actives have a fitted effect of over 25% in size. Note: potency is the fitted concentration of half-maximal effect.
Test [4] has as its target Rap guanine nucleotide exchange factor 3 (Homo sapiens) (UniProt O95398). The experiment in a line: Counterscreen qHTS for antagonist of cAMP-regulated guanine nucleotide exchange factor 3 (EPAC1) (AID 1645888).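 Note: fluorescence loss as bound BODIPY-GDP is released from Rap1B; % of control where 0% means no effect.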 In short, it runs like this:
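Rap1B–BODIPY-GDP (250 nM) with 50 uM GDP; compounds pin-transferred to 9.74 nM–152 uM final (activator) or from 7.32 nM upwards (inhibitor). Fluorescence Ex/Em 480/540 nm read at 5 and 30 min, then after adding cAMP or buffer, at room temperature.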
On the technique in general: A counterscreen serves to expose hits that act by an unwanted route or on another target.

With `C#CCN(Cc1nc(N2CCOCC2)c2ccc(Cl)cc2n1)Cc1ccco1`, the Potency entry in test [1] and in test [2] was “inactive” throughout. Besides, in test [3], the Potency is 17.5 µM (active).

With `Oc1ccc(N=Cc2ccc(OCc3ccccc3)cc2)cc1`, the Potency entry in test [1] and in test [3] was “inactive” throughout. Further, in test [2], the activation is 11.9% [at 17.1 µM, percent relative to cAMP agonist control].

With `O=C(CSc1nnc(SCc2ccc(Cl)cc2)s1)N/N=C/c1ccc(C(=O)O)cc1`, the Potency entry in test [1] and in test [2] was “inactive” in each case.

As to `CC(C)C[C@@H](COc1ccccc1)N1CCN(CCc2ccccc2)CCC1=O`, the Potency entry in test [1] and in test [2] was “inactive” in each case.

For `N#CC(c1ccccc1)C(CC(=NO)c1ccccc1)c1ccccc1` (centres undefined), the Potency entry in test [1] and in test [2] was “inactive” in each case.

On to `CCOc1cc(/C=N/Nc2ccc(C(=O)O)cc2)ccc1OC(=O)c1ccccc1C`, for which the Potency result in test [1] and in test [2] was “inactive” throughout.

Regarding `Cn1c(SCC(=O)c2ccc3c(c2)Cc2ccccc2-3)nnc1-c1ccccc1`, the Potency result in test [1] and in test [3] was “inactive” each time. The activation in test [2] was 0% [at 17.1 µM, percent relative to cAMP agonist control].

On to `c1ccc(C(c2cccs2)c2c[nH]c3ccccc23)cc1` (centres undefined), for which, in test [1], the Potency entry is “inactive”.

Consider `Cc1ccccc1NS(=O)(=O)c1ccc2c3c(cccc13)C(=O)N2C`, for which the Potency result in test [1] and in test [2] was “inactive” throughout.

As to `CCc1ccc(-c2cc(C)no2)cc1S(=O)(=O)N1CCC(C)CC1`, the Potency result in test [1] and in test [2] was “inactive” in each case.

For `Cc1ccc(-c2cc(C(=O)Nc3ccncc3)c3ccccc3n2)cc1`, the Potency entry in test [1] and in test [2] was “inactive” each time.

On to `Cc1cc(SCC(=O)N/N=C/c2ccc(O)c(O)c2)nc2ccccc12`, for which the Potency result in test [1] and in test [3] was “inactive” throughout. In addition, the activation in test [2] was 5.52% [at 17.1 µM, percent relative to cAMP agonist control]. For the same compound, in test [4], the activity change, negative = inhibition was -2.02% [at 30.8 µM].

Regarding `CCc1ccc2c(c1)NC(=O)C2(C)Cc1ccc(Cl)s1` (centres undefined), the Potency result in test [1] and in test [3] was “inactive” throughout. Also, in test [2], the activation is 0.147% [at 17.1 µM, percent relative to cAMP agonist control]. In addition, in test [4], the activity change, negative = inhibition is -21.9% [at 30.8 µM].

As to `CCOc1cccc(CNc2ccc(O)cc2)c1OCc1ccc(Cl)cc1`, the Potency entry in test [1], in test [2], in test [3] and in test [4] was “inactive” in each case.

Take `CSc1ccccc1C(=O)N(C)C(c1ccccc1)c1ccccc1`: the Potency result in test [1], in test [2] and in test [4] was “inactive” in each case. For the same compound, the Potency in test [3] was 26.9 µM (active).

As for `O=c1[nH][nH]c(-c2ccccc2O)c1C(C[N+](=O)[O-])c1ccc(Br)cc1` (centres undefined), the Potency result in test [1], in test [2], in test [3] and in test [4] was “inactive” throughout.

Turning to `Cc1ccc(O)c(-c2n[nH]c3c2C(c2ccccc2F)N(Cc2ccco2)C3=O)c1` (centres undefined), the Potency result in test [1], in test [2], in test [3] and in test [4] was “inactive” throughout.

As for `COc1ccc(C(=O)N(Cc2ccco2)Cc2ccc(C)o2)cc1`, the Potency entry in test [1], in test [2], in test [3] and in test [4] was “inactive” in each case.

On to `COc1cc(C2CC(=O)Oc3cc(C)c(Br)c(C)c32)cc(OC)c1OC` (centres undefined), for which the Potency entry in test [1] and in test [3] was “inactive” each time. For the same compound, the activation in test [2] is 16.3% [at 17.1 µM, percent relative to cAMP agonist control]. Further, the activity change, negative = inhibition in test [4] was -6.95% [at 30.8 µM].

For `Cc1nnc(SCC(=O)NCc2ccccc2F)c2nn(-c3ccc(Cl)cc3)c(C)c12`, the Potency entry in test [1], in test [2], in test [3] and in test [4] was “inactive” each time.

Regarding `O=C(CC(c1ccccc1)c1cc(Cl)ccc1O)N1CCCC1` (centres undefined), the Potency entry in test [1], in test [2], in test [3] and in test [4] was “inactive” throughout.

`Cc1cccc(C)c1NC(=O)Cn1c(=O)n(Cc2ccc(C(=O)NCc3ccco3)cc2)c(=O)c2sccc21`: the Potency result in test [1], in test [2], in test [3] and in test [4] was “inactive” throughout.

Take `CCn1c2c(c3cc(Cl)ccc31)CCCC2=O`: the Potency entry in test [1], in test [2], in test [3] and in test [4] was “inactive” each time.

Take `COn1c2c(c3c4nonc4ccc31)CCCC2`: the Potency entry in test [1], in test [2], in test [3] and in test [4] was “inactive” throughout.

Turning to `COc1cc(/C=C2/SC(=S)N(CC(=O)O)C2=O)ccc1OC(=O)c1cccs1`, the Potency entry in test [1], in test [2], in test [3] and in test [4] was “inactive” in each case.

Consider `O=C(O)c1ccc(-c2nc(-c3ccc(Cl)cc3Cl)cs2)cc1`, for which the Potency result in test [1] and in test [3] was “inactive” in each case. Besides, in test [2], the activation is 10.1% [at 17.1 µM, percent relative to cAMP agonist control]. The activity change, negative = inhibition in test [4] was -4.87% [at 30.8 µM].

As to `Cc1cccc(NC(=O)CN2C(=O)N/C(=C\c3ccccc3OCc3ccc(C(=O)O)cc3)C2=O)c1`, the Potency entry in test [1], in test [2], in test [3] and in test [4] was “inactive” in each case.

In the case of `O=c1[nH]cc(N=Cc2cc(Cl)cc(Cl)c2O)c(=O)[nH]1`, the Potency entry in test [1], in test [2], in test [3] and in test [4] was “inactive” throughout.

Regarding `CC1=NN(c2ccc(C)c(C)c2)C(=O)C1C(c1cccc(O)c1)C1C(=O)N(c2ccc(C)c(C)c2)N=C1C` (centres undefined), the Potency result in test [1] and in test [3] was “inactive” each time. For the same compound, the activation in test [2] is 7.48% [at 17.1 µM, percent relative to cAMP agonist control]. For the same compound, in test [4], the activity change, negative = inhibition is 19.9% [at 30.8 µM].

Regarding `O=[N+]([O-])c1cc(Br)ccc1NS(=O)(=O)c1ccccc1`, the Potency entry in test [1] and in test [3] was “inactive” each time. In addition, in test [2], the activation was -2.03% [at 17.1 µM, percent relative to cAMP agonist control]. Moreover, in test [4], the activity change, negative = inhibition was -16.7% [at 30.8 µM].

In the case of `CC1=C(C(=O)Nc2ccccc2)C(c2ccc(Cl)cc2)n2c(s/c(=C/c3cccc(OCC(=O)O)c3)c2=O)=N1` (centres undefined), the Potency result in test [1] and in test [3] was “inactive” throughout. The activation in test [2] was 3.83% [at 17.1 µM, percent relative to cAMP agonist control]. Moreover, the activity change, negative = inhibition in test [4] is -3.62% [at 30.8 µM].

On to `CCOC(=O)c1c(C)oc2c1c(C=NCCO)c(O)c1ccccc12`, for which the Potency entry in test [1] and in test [3] was “inactive” throughout. The activation in test [2] is 10.2% [at 17.1 µM, percent relative to cAMP agonist control]. The activity change, negative = inhibition in test [4] is 33.4% [at 30.8 µM].

For `COc1ccc(NC(=O)c2ccco2)cc1NC(=O)C(C)Oc1ccc(Cl)cc1Cl` (centres undefined), the Potency result in test [1], in test [2], in test [3] and in test [4] was “inactive” each time.

On to `Oc1ccc(-c2nc(-c3ccc(O)c(O)c3)cs2)cc1`, for which the Potency entry in test [1], in test [2], in test [3] and in test [4] was “inactive” each time.

On to `OCCCNc1ncnc2oc(-c3ccccc3)c(-c3ccccc3)c12`, for which the Potency result in test [1] and in test [3] was “inactive” throughout. The activation in test [2] was 0.534% [at 17.1 µM, percent relative to cAMP agonist control]. The activity change, negative = inhibition in test [4] was -6.04% [at 30.8 µM].

As for `Cc1cccc(Nc2nnc(-c3ccc(N4CCOCC4)c([N+](=O)[O-])c3)c3ccccc23)c1`, the Potency result in test [1], in test [2], in test [3] and in test [4] was “inactive” throughout.

Consider `COc1ccc(OC)c(NC(=O)C2(C)CCN2CCc2ccccc2)c1` (centres undefined), for which the Potency result in test [1], in test [2] and in test [4] was “inactive” throughout. In addition, the Potency in test [3] is 42.6 µM (active).

Regarding `O=C1N(Cc2ccccc2)c2ccccc2C1(O)c1c[nH]c2ccccc12` (centres undefined), the Potency result in test [1], in test [2], in test [3] and in test [4] was “inactive” in each case.

Consider `Cc1ccc(SC/C(O)=C(\C#N)c2nc3ccccc3s2)cc1`, for which the Potency result in test [1], in test [2], in test [3] and in test [4] was “inactive” throughout.

Turning to `CCOc1ccc(C(=O)N2CC(=O)Nc3ccc(C)cc3C2c2ccc(F)cc2)cc1OCC` (centres undefined), the Potency entry in test [1], in test [2] and in test [4] was “inactive” each time. In addition, the outcome in test [3] is “inactive [at 12.7 µM]”.

For `CN(c1ccccc1)c1ccc(/C=C(/CCC(=O)O)c2nc3ccccc3s2)cc1[N+](=O)[O-]`, the Potency entry in test [1], in test [2], in test [3] and in test [4] was “inactive” each time.

As for `O=C1c2cccc3cc([N+](=O)[O-])cc(c23)C(=O)N1/N=C/c1ccc(O)cc1O`, the Potency result in test [1], in test [2], in test [3] and in test [4] was “inactive” throughout.

With `COc1ccc(CCNC(=O)CS(=O)(=O)Cc2nc(-c3ccc(C)cc3)oc2C)cc1OC`, the Potency entry in test [1] and in test [3] was “inactive” throughout. In addition, in test [2], the activation is 2.98% [at 17.1 µM, percent relative to cAMP agonist control]. Also, the activity change, negative = inhibition in test [4] was -2.91% [at 30.8 µM].

For the compound `CCOc1ccccc1NC(=O)C1CCN(c2nc(-c3ccc(OC)cc3)no2)CC1`, the Potency result in test [1] and in test [3] was “inactive” in each case. In addition, the activation in test [2] was 2.09% [at 17.1 µM, percent relative to cAMP agonist control]. Besides, the activity change, negative = inhibition in test [4] was -14.4% [at 30.8 µM].

As for `Oc1c(C2=NCCNC(C(F)(F)F)=C2)ccc2ccccc12`, the Potency result in test [1], in test [2], in test [3] and in test [4] was “inactive” in each case.

For the compound `O=C1c2ccccc2C(=O)C12OC2c1cccc2ccccc12` (centres undefined), the Potency result in test [1], in test [2], in test [3] and in test [4] was “inactive” throughout.

Consider `Cc1cc(/C=C2\C(=N)N3N=C(c4ccco4)SC3=NC2=O)c(C)n1Cc1ccccc1`, for which the Potency result in test [1], in test [2], in test [3] and in test [4] was “inactive” each time.

Turning to `COc1ccc(C(CC(=O)c2ccc(C)cc2)C(C#N)C#N)cc1OC` (centres undefined), the Potency entry in test [1], in test [2], in test [3] and in test [4] was “inactive” throughout.

As for `O=C(Nc1ccc(S(=O)(=O)Nc2nccs2)cc1)c1cc(-c2ccccn2)nc2ccccc12`, the Potency result in test [1] and in test [3] was “inactive” each time. For the same compound, the activation in test [2] is 4.2% [at 17.1 µM, percent relative to cAMP agonist control]. In addition, the activity change, negative = inhibition in test [4] was -7.32% [at 30.8 µM].

As to `Cc1ccc2[nH]cc(C(c3ccccc3)c3ccc(Cl)s3)c2c1` (centres undefined), the Potency result in test [1], in test [2], in test [3] and in test [4] was “inactive” throughout.

As for `O=c1c2ccccc2nc(N/N=C/c2c(O)ccc3ccccc23)n1O`, the Potency result in test [1], in test [2], in test [3] and in test [4] was “inactive” each time.
